GPR151 ag – activates the human receptor GPR151. Q8TDV0. PathHunter beta-arrestin GPR151 cells, luminescence. activation, % at 11.2 µM. hit rate 1% among 650,000. AID 1508602; in the data active = activation above about 4.9%;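 also: 0% = median of compound wells and 100% = cells with positive control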
TEAD-YAP block – TEAD-YAP interaction inhibition; HEK-TIYL cells, TEAD-Gal4/YAP UAS-luciferase luminescence; inhibition, % at 9.12 µM; hit rate 1.4% among 640,000; AID 1259422; in the data active = inhibition above about 32%;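 also: 0% = median of test compound wells and 100% = reference inhibitor wells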
FBW7 activator – activators of human E3 ligase FBW7; Q969H0; hit rate 0.13% among 650,000; AlphaScreen FBW7–phospho-cyclin E peptide binding, activator screen; normalized activity (activation), % at 26.1 µM; in the data active = normalized activity above about 1.9%;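 also: purified mutant Fbw7 with reduced substrate affinity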
MITF primary – human MITF inhibition, primary screen; O75030; AlphaScreen MITF homodimerization, bead proximity signal; inhibition, % at 2.6 µM; hit rate 0.91% among 650,000; AID 1259374; in the data active = inhibition above about 50%;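 also: 0% = vehicle wells with protein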
Target sequence (O75030 whole entry, looked up): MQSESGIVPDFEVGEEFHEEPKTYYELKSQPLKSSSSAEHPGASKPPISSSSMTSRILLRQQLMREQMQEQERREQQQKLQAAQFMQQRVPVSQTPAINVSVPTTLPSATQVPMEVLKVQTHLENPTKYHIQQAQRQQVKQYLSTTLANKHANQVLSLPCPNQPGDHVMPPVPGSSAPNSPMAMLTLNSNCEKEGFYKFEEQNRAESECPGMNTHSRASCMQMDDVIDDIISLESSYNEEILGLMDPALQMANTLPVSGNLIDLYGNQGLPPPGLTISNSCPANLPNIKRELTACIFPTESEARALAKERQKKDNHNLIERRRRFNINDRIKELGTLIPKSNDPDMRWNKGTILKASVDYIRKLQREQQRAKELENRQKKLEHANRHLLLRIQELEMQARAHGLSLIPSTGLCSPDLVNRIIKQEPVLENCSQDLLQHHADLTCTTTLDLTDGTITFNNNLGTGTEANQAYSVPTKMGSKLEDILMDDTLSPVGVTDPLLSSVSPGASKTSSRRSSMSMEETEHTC
MITF inh conf – confirmation of human MITF inhibitors | shares compounds with MITF primary | AlphaScreen MITF homodimerization, biotin/His-MITF beads | inhibition, % at 2.6 µM | hit rate 16% among 4,700;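 active = inhibition above a cutoff derived from the DMSO control wells, cut at about 28% in these data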;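 also: 0% = MITF dimer wells with DMSO only; inhibitors lower the bead chemiluminescence by keeping MITF from dimerizing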
AS interf DR – counter-screen: compounds optically interfering with AlphaScreen | shares compounds with MITF primary | AlphaScreen optical interference counterscreen, cell-free | IC50, µM | hit rate 6% among 480; call rule not given here
AS interf ctr – counter-screen: compounds optically interfering with AlphaScreen. LysRS AlphaScreen counterscreen, signal interference, triplicate. AID 1259376. shares compounds with MITF primary. inhibition, % at 2.6 µM. hit rate 7.6% among 4,700;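 active = inhibition above a cutoff derived from the DMSO control wells, cut at about 30% in these data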
The depositor's hits bear a star; . = no result given. Sampled rows, rich in hits. Any-hit rate of the full collection: about 3.5%.

SMILES | GPR151 ag | TEAD-YAP block | FBW7 activator | MITF primary | MITF inh conf | AS interf ctr | others
O=C(C1CCNCC1)N1CCc2ccccc2C1 | 0.1 | -8.3 | -0.1 | 60.4* | 4.2 | 12.3
COCCNC(=O)/C(C#N)=C/c1ccc(-c2cc(Cl)ccc2Cl)o1 | -0.5 | -2.5 | -0.1 | -6.4 | . | .
O=C(NN=C1CCCC1)c1ccccc1I | -0.5 | -13.6 | -0.1 | -23.8 | . | .
O=C(c1ccco1)N1CCN(Cc2ccccc2C(F)(F)F)CC1 | -0.2 | -4.4 | 0.0 | 66.0* | 8.0 | 12.4
Cc1cc(C)cc(Cn2c(NCCCN3CCOCC3)cc(=O)n(C)c2=O)c1 | 1.3 | -6.3 | -0.1 | 69.8* | 10.6 | 19.4
O=C1NC(=O)/C(=C/c2ccccc2OCC(=O)N2CCCCC2)S1 | 4.7 | 0.5 | -0.2 | 2.2 | . | .
COc1cc(CN2CCN(Cc3cccc(OC)c3OC)CC2)c([N+](=O)[O-])cc1OC | 0.3 | -8.6 | 0.0 | 51.9* | 4.2 | 2.9
CCCNC(=O)c1cccc(N2CCC(N3CCOCC3)CC2)n1 | 1.0 | 2.6 | 0.0 | 13.0 | . | .
COc1cccc(CN2CCN(Cc3cc(OC)cc(OC)c3)CC2)c1 | -0.2 | 6.4 | -0.2 | 80.0* | 16.9 | 20.3
Cc1ccc(-c2nc3cc(NC(=S)NC(=O)c4ccco4)ccc3o2)cc1 | 0.3 | -46.4 | 0.8 | 14.0 | . | .
O=[N+]([O-])c1ccc(S(=O)(=O)N2CCN(Cc3ccc(Br)cc3)CC2)cc1 | -1.5 | 6.4 | -0.4 | 61.2* | 20.7 | 36.0*
Cc1cc2c(cc1S(=O)(=O)C(C)CC(=O)NCc1ccc3c(c1)OCO3)OCC(=O)N2 (stereo unspecified) | 1.5 | -1.0 | 0.2 | 9.9 | . | .
C[C@@H]1NC(=O)[C@H]2CN(C(=O)NC3CCCCC3)CCN2C1=O | -0.7 | 11.3 | -0.4 | 77.2* | 73.8* | -10.4 | AS interf DR=>6.48
CC(C)CC(=O)N1CCN(CCCc2ccccc2)CC1 | -0.1 | 11.7 | 0.3 | 52.3* | 6.4 | 1.7
COc1cccc(OC)c1OCCCCN1CCCC1 | -0.2 | 5.8 | 0.5 | 52.5* | -7.8 | -10.4
Cc1[nH]c(=O)[nH]c1C(=O)CCCCC(=O)OCC(=O)c1ccc(Br)cc1 | 1.4 | 7.7 | -1.0 | 114.5* | 112.3* | 92.9*
O=C(c1cccc(Cl)c1)N1CCN(Cc2cccc(F)c2)CC1 | 0.4 | 3.2 | 0.0 | 67.0* | -3.8 | 6.0
c1ccc(OCCOCCN2CCNCC2)cc1 | 0.6 | 3.3 | 0.0 | 35.8 | . | .
CCN1CCN(Cc2coc3ccccc3c2=O)CC1 | -0.3 | -11.5 | 0.6 | 81.6* | 41.5* | 7.3 | AS interf DR=>6.48
CN1CCN(CC(O)Cn2cc(C=O)c3ccccc32)CC1 (stereo unspecified) | 2.2 | -15.1 | -0.1 | 65.8* | -0.1 | -4.9
CN(CC(=O)Nc1cccc(F)c1)CC(=O)Nc1ccccc1Oc1ccccc1 | 3.7 | -4.4 | -0.1 | 70.5* | -10.4 | 9.4
CN(C)CCN(C(=O)OCc1ccccc1)c1cc(-c2cn[nH]c2)ccc1NC(=O)OCc1ccccc1 | 1.2 | -1.3 | 0.8 | 57.5* | 56.0* | -11.7 | AS interf DR=>6.48
CCN(Cc1ccncc1)Cc1ccc(C(=O)NC23CC4CC(CC(C4)C2)C3)c(=O)[nH]1 | 0.1 | -6.9 | -0.1 | -4.0 | . | .
Cc1cc(Cl)cc(Br)c1OCCCCn1cncn1 | -1.3 | 9.4 | 0.1 | 62.8* | 0.0 | -4.2
CCOc1ccc(S(=O)(=O)Nc2cc(F)ccc2F)c2cccnc12 | 0.0 | -8.2 | 0.0 | -16.8 | . | .
SMILES | GPR151 ag | TEAD-YAP block | FBW7 activator | MITF primary | MITF inh conf | AS interf ctr | others
CCCN1CCCc2cc(CCNS(=O)(=O)c3cccs3)ccc21 | -1.0 | -3.4 | 0.0 | 58.5* | -6.0 | -2.8
CCCSc1nnc2c(n1)OC(c1ccsc1)Nc1ccccc1-2 (stereo unspecified) | 0.3 | -53.0 | 0.1 | -9.3 | . | .
CCOc1ccc(C(=O)Nc2sc(C)c(C)c2C#N)cc1 | -0.9 | -5.0 | 0.0 | 14.4 | . | .
COC(=O)c1cccnc1N | 0.8 | 5.1 | 0.0 | -2.0 | . | .
CC(=O)Nc1ccc(CNC2CCN(Cc3ccccc3)CC2)cc1 | -0.8 | 11.2 | 0.2 | 79.3* | 1.6 | 2.5
Cc1ccc2nc(Nc3ccc(Cl)cc3)nc(-c3ccccc3)c2c1 | 1.1 | -0.8 | 0.3 | -6.3 | . | .
CC1CCN(CCCNC(=O)C2CC(=O)N(CCc3ccccc3)C2)CC1 (stereo unspecified) | -1.7 | 1.9 | -0.1 | 107.2* | -9.1 | -3.1
COc1ccccc1Nc1nc(Cl)cc(N)c1[N+](=O)[O-] | 2.8 | -1.9 | -0.1 | 14.6 | . | .
